# High-throughput results from PubChem BioAssay.
# TDP1 cell noCPT: qHTS for Inhibitors of human tyrosyl-DNA phosphodiesterase 1 (TDP1): qHTS in cells in absence of CPT. AID 686978, 2013. 420,000 tested, 15% active. DT40 Tdp1-/- hTDP1 cells, no CPT, ATP luminescence, 48 h. Potency, µM (series often up to 46.2 µM), hits mostly inhibitors; further: nearly all actives have a fitted effect of over 55% in size
#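 Luminescent ATP content (CellTiter-Glo) served as the growth readout. Knockout chicken DT40 cells expressing human TDP1 were exposed to compounds without camptothecin for a minimum 48 hr at 37 °C.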
# TDP1 cell CPT: DT40-hTDP1 cell growth loss with CPT. chicken DT40 Tdp1-/-;hTDP1 cells + 20 nM CPT, ATP luminescence, 48 h. Potency, µM (titrated, usually from 46.2 µM), hits mostly inhibitors. 420,000 tested, 12% active; further: nearly all actives have a fitted effect of over 55% in size
#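 Chicken DT40 Tdp1-/- cells complemented with human TDP1, 400 cells/well, exposed to compounds plus 20 nM camptothecin for at least 48 h at 37 C; viability read as ATP content by CellTiter-Glo luminescence.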
# HT1080 IDH1KD tx: toxicity to HT-1080 IDH1 knockdown cells (counter line). HT-1080 IDH1 knockdown viability, ATP luminescence, 48 h. Potency, µM (series often up to 46.1 µM), most hits filed as cytotoxic. 360,000 tested, 2% active. AID 686971
#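 Knockdown cells (IDH1KD HT-1080) received compounds 2 h after plating at 750 cells/well and were kept 48 h at 37 °C in 5% FBS RPMI. A CellTiter-Glo luminescence read gave % activity for curve fitting.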
# HT1080-NT tox: kills 2HG-producing HT-1080-NT fibrosarcoma cells; HT-1080-NT fibrosarcoma viability, CellTiter-Glo ATP luminescence, 48 h; Potency, µM (top dose mostly 46.1 µM), usual class: cytotoxic; 360,000 tested, 1.6% active; AID 686970;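 further: NT is the 2HG producing partner of a matched IDH1 knockdown line; nearly all actives have a fitted effect of over 55% in size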
#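 Read-out is CellTiter-Glo luminescence after 10 minutes at room temperature, following 48 hours' compound treatment of HT-1080-NT cells (750 cells/well, RPMI, 5% FBS, 37 degrees C).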
# IL-1B inflam inh: inhibitors of inflammasome signaling (IL-1 beta secretion) | 360,000 tested, 4.7% active | AID 743279 | activity change, % at 57.5 µM | THP-1 LPS/ATP IL-1B secretion, AlphaLISA, 16 h; stronger effect = lower value; in the data active means activity change below about -50%; inconclusive means mostly about -30% to -49%
#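 Secreted IL-1B measured by AlphaLISA bead assay after 16 h compound exposure of THP-1 cells; compounds (final up to 57.5 uM) added 1 h before LPS (250 ng/mL) and ATP (1.25 mM) stimulation; lower signal means less secretion.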
# Numbers stand for hits; . = inactive; ? = inconclusive; / = no result shown; [ ] = remark or other dose. This is a sample that favours compounds with a hit; in the whole collection about 19% have one here. Unless noted, the call rests on the fitted dose curve; in most records, active means well fitted curve in the direction sought with a large enough effect; inconclusive means small, poorly fitted or top-dose-only effect, or another doubt; inactive means no such curve, though single readings can be large; an effect the other way counts as inactive or inconclusive.
SMILES,TDP1 cell noCPT,TDP1 cell CPT,HT1080 IDH1KD tx,HT1080-NT tox,IL-1B inflam inh
CCCCCC(=O)Nc1cccc(C2=NOC3(C2)C[C@@H](C(N)=O)N(C(=O)CC(c2ccccc2)c2ccccc2)C3)c1 (some centres undefined),?,23µM,?,.,.
Nc1nc2c(nc(Br)n2C2OC(CO)C(O)C2O)c(=O)[nH]1 (centres undefined),.,.,/,/,/
CC(C)(C)C1CCc2oc3ccc(NS(=O)(=O)c4ccc(C(=O)O)cc4)cc3c2C1 (centres undefined),.,.,/,/,/
O=C(NC(=S)NCc1ccccc1)C1CCCCC1,20.6µM,18.4µM,.[9.24 µM],.,.
Cc1ccc(/C=N/Nc2nnc(Cc3ccccc3)c(=O)[nH]2)o1,?,.,.,.,.
Cc1ccc(N=Nc2ccc(O)c(/C=N\NC(=O)c3ccc(N)cc3)c2)cc1C,13µM,10µM,1.6µM,4µM,.
CCCN(CC(=O)Nc1ccc(F)c(F)c1F)C(=O)Cc1ccc(OC)c(S(=O)(=O)N2CCOCC2)c1,?,.,.,.,.
COCC(=O)Nc1cc(C(=O)N2CCC(c3ccccc3)CC2)cc2nc(-c3ccccc3)n(C)c12,?,16µM,/,/,/
CN(C)S(=O)(=O)c1cccc(C(=O)C2=C3SC=C(c4ccccc4)N3CC2)c1,23µM,?,.,.,.
COc1ccc2cc(CNCc3ccccc3Cl)c(N3CCCC(CO)C3)nc2c1 (centres undefined),?,.[9.04 µM],/,/,/
COc1ccc(N(CC(=O)Nc2ccc3c(c2)OCO3)S(=O)(=O)c2ccc(F)cc2)cc1,?,?,.,.,.
COc1cc2c(cc1OC)-c1cc(Nc3ccc(N(C)C)cc3)nc(=O)n1CC2,?,.,.,.,-58.2
Cc1cccc2sc(N3CCN(C(=O)c4cccs4)CC3)nc12,.,.,.,.,-78
Cc1cccn2c(=O)c3cc(C(N)=S)c(=N)n(CCCN4CCOCC4)c3nc12,?,?,.,.,.
Clc1ccc(-c2ccc(CNCC3CCCO3)o2)cc1 (centres undefined),?,.,.,.,-77
CCc1ccc(-c2nn(CC(=O)NCc3ccccc3)c3c2cnc2ccc(C)cc23)cc1,.,.,/,/,/
COc1ccc(-c2cc(-c3ccccc3)nc(SCC(=O)Nc3nccs3)c2C#N)cc1,8.2µM,?,.,.,.
COc1ccc(/C=C/C(=O)OCC(=O)NC(=O)NC(C)(C)C)cc1,.,.,.,.,.
Cc1cc(C(=O)NCCCN2CCN(c3cc(Cl)ccc3C)CC2)n(-c2ccccc2)n1,?,10.3µM,?,?,.
CN(CC(=O)NC1CCN(Cc2ccccc2)CC1)S(=O)(=O)c1ccc(Br)s1,?,?,.,.,.
CN1CCC/C1=C1/C(=O)N(c2ccccc2)N=C1NC(=O)Nc1cccc(Cl)c1,14.6µM,8.2µM,.,.,.
CCC(CC)NC(=O)Cc1ccc(F)cc1,.,.,.,.,.
CCOc1ccc(/C=C/c2nc(C#N)c(NCCc3ccccc3)o2)cc1,1.2µM,1.3µM,/,/,/
O=C1CCC(C(=O)N2CCCCCC2)CN1Cc1cccc(C(F)(F)F)c1 (centres undefined),.,.,.,.,.
CCOc1ccc(CCNC(=O)c2cccs2)cc1OCC,?,.,.,.,.
SMILES,TDP1 cell noCPT,TDP1 cell CPT,HT1080 IDH1KD tx,HT1080-NT tox,IL-1B inflam inh
CCOC(=O)C1=C(O)/C(=C\c2cc(C)n(-c3ccc(F)cc3)c2C)N=C1C,15µM,?,.,.,.
CC(=O)Nc1ccc(/C=C(\C#N)C(=O)NCc2ccccc2)cc1,?,.,.,.,-68
CN1CC[C@@]2(CCCN(S(=O)(=O)c3ccccc3)C2)C1,.,.,/,/,/
CN(C)c1ccc(C(C(=O)NC2CCCC2)N(C(=O)c2csnn2)C2CC2)cc1 (centres undefined),.,.,.,.,.
CS(=O)(=O)c1ccc2nc(NC(=O)Nc3cccc(Cl)c3)sc2c1,23µM,16µM,11µM,?,-81
Cc1ccc2cc(CN(Cc3ccc4c(c3)OCO4)Cc3nnnn3Cc3ccco3)c(=O)[nH]c2c1,?,16µM,.,.,-53
